Results from the supplement of paper PMC12808144.

These compounds were tested on Mel-DCC-11-R (assay: cell viability relative to DMSO control (fraction of DMSO control); higher = less cytotoxic, active = 0.8 or less). Details: 1 µM; 120 h; vemurafenib co-treatment 0 µM.
Procedure: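 Same 315-drug TargetMol library at 1 µM in duplicate, 120 h, ATPlite luminescence normalised to DMSO controls, on the vemurafenib-resistant subline Mel-DCC-11-R cultured alone or with 8 µM vemurafenib co-treatment (Mel-DCC-11-R + V).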

Row | Compound | cell viability
1 | CC1(C)O[C@H]2CC(=O)OC[C@]23[C@H]2CC[C@@]4(C)[C@H](c5ccoc5)OC(=O)[C@H]5O[C@]54[C@]2(C)C(=O)C[C@@H]13 [Limonin] | 0.857 (inactive)
2 | CC1(C)CCC(C)(C)c2cc(NC(=O)c3ccc(C(=O)O)cc3)ccc21 [Tamibarotene] | 0.958 (inactive)
3 | COc1cc2c(N3CCN(C(=O)Nc4ccc(OC(C)C)cc4)CC3)ncnc2cc1OCCCN1CCCCC1 [Tandutinib] | 0.907 (inactive)
4 | O=c1[nH]c(=O)n([C@H]2C[C@H](O)[C@@H](CO)O2)cc1/C=C/Br [Brivudine] | 0.809 (inactive)
5 | C[C@@H](Oc1cc(-c2cnn(C3CCNCC3)c2)cnc1N)c1c(Cl)ccc(F)c1Cl [Crizotinib] | 1.16 (inactive)
6 | Nc1nc(=O)c2c([nH]1)NC[C@H](CNc1ccc(C(=O)N[C@@H](CCC(=O)[O-])C(=O)[O-])cc1)N2C=O.[Ca+2] [Calcium Levofolinate] | 1.8 (inactive)
7 | COc1cc2nccc(Oc3ccc(NC(=O)NC4CC4)c(Cl)c3)c2cc1C(N)=O [Lenvatinib] | 1.03 (inactive)
8 | COc1c(OCCCN2CCOCC2)ccc2c1N=C(NC(=O)c1cnc(N)nc1)N1CCN=C21 [Copanlisib] | 0.671 (active)
9 | CC[C@@H]1C(=O)N(C)c2cnc(Nc3ccc(C(=O)N[C@H]4CC[C@H](N5CCN(CC6CC6)CC5)CC4)cc3OC)nc2N1C(C)C [Volasertib] | 1 (inactive)
10 | CCCCCCCCCCCCCC(=O)[O-].CCCCCCCCCCCCCC(=O)[O-].N[C@@H]1CCCC[C@H]1N.[Pt+2] [Miriplatin] | 1.04 (inactive)
11 | COc1ccc2cc3[n+](cc2c1OC)CCc1cc2c(cc1-3)OCO2 [Berberine] | 1.05 (inactive)
12 | S=P(N1CC1)(N1CC1)N1CC1 [Triethylenethiophosphoramide] | 0.91 (inactive)
13 | C#CCC(Cc1cnc2nc(N)nc(N)c2n1)c1ccc(C(=O)N[C@@H](CCC(=O)O)C(=O)O)cc1 (stereo not given in full) [Pralatrexate] | 0.982 (inactive)
14 | N.N.O=C([O-])C[O-].[Pt+2] [Nedaplatin] | 1 (inactive)
15 | COc1ccc2cc1Oc1ccc(cc1)C[C@H]1c3c(cc4c(c3Oc3cc5c(cc3OC)CCN(C)[C@@H]5C2)OCO4)CCN1C [Cepharanthine] | 0.934 (inactive)
16 | CCc1ccc(CCOc2ccc(CC3SC(=O)NC3=O)cc2)nc1.Cl (stereo not given) [Pioglitazone hydrochloride] | 0.921 (inactive)
17 | COc1cc2c(Nc3ccc(Br)cc3F)ncnc2cc1OCC1CCN(C)CC1 [Vandetanib] | 1.29 (inactive)
18 | CCN(CC)CCOc1ccc2c(c1)C(=O)c1cc(OCCN(CC)CC)ccc1-2.Cl.Cl [Tilorone dihydrochloride] | 0.883 (inactive)
19 | COc1cccc2c1C(=O)c1c(O)c3c(c(O)c1C2=O)C[C@@](O)(C(C)=O)C[C@@H]3O[C@H]1C[C@H](N)[C@H](O)[C@H](C)O1.Cl [Daunorubicin hydrochloride] | 0.0677 (active)
20 | CS(=O)(=O)O.Cc1ccc(NC(=O)c2ccc(CN3CCN(C)CC3)cc2)cc1Nc1nccc(-c2cccnc2)n1 [Imatinib Mesylate] | 0.94 (inactive)

Same assay, conditions: 1 µM; 120 h; vemurafenib co-treatment 8 µM

Row | Compound | cell viability
21 | CC1(C)O[C@H]2CC(=O)OC[C@]23[C@H]2CC[C@@]4(C)[C@H](c5ccoc5)OC(=O)[C@H]5O[C@]54[C@]2(C)C(=O)C[C@@H]13 [Limonin] | 1.11 (inactive)
22 | CC1(C)CCC(C)(C)c2cc(NC(=O)c3ccc(C(=O)O)cc3)ccc21 [Tamibarotene] | 1.21 (inactive)
23 | COc1cc2c(N3CCN(C(=O)Nc4ccc(OC(C)C)cc4)CC3)ncnc2cc1OCCCN1CCCCC1 [Tandutinib] | 1.04 (inactive)
24 | O=c1[nH]c(=O)n([C@H]2C[C@H](O)[C@@H](CO)O2)cc1/C=C/Br [Brivudine] | 1.12 (inactive)
25 | C[C@@H](Oc1cc(-c2cnn(C3CCNCC3)c2)cnc1N)c1c(Cl)ccc(F)c1Cl [Crizotinib] | 0.825 (inactive)
26 | Nc1nc(=O)c2c([nH]1)NC[C@H](CNc1ccc(C(=O)N[C@@H](CCC(=O)[O-])C(=O)[O-])cc1)N2C=O.[Ca+2] [Calcium Levofolinate] | 1.27 (inactive)
27 | COc1cc2nccc(Oc3ccc(NC(=O)NC4CC4)c(Cl)c3)c2cc1C(N)=O [Lenvatinib] | 1.17 (inactive)
28 | COc1c(OCCCN2CCOCC2)ccc2c1N=C(NC(=O)c1cnc(N)nc1)N1CCN=C21 [Copanlisib] | 0.254 (active)
29 | CC[C@@H]1C(=O)N(C)c2cnc(Nc3ccc(C(=O)N[C@H]4CC[C@H](N5CCN(CC6CC6)CC5)CC4)cc3OC)nc2N1C(C)C [Volasertib] | 0.664 (active)
30 | CCCCCCCCCCCCCC(=O)[O-].CCCCCCCCCCCCCC(=O)[O-].N[C@@H]1CCCC[C@H]1N.[Pt+2] [Miriplatin] | 1.03 (inactive)
31 | COc1ccc2cc3[n+](cc2c1OC)CCc1cc2c(cc1-3)OCO2 [Berberine] | 0.918 (inactive)
32 | S=P(N1CC1)(N1CC1)N1CC1 [Triethylenethiophosphoramide] | 0.932 (inactive)
33 | C#CCC(Cc1cnc2nc(N)nc(N)c2n1)c1ccc(C(=O)N[C@@H](CCC(=O)O)C(=O)O)cc1 (stereo not given in full) [Pralatrexate] | 1.09 (inactive)
34 | N.N.O=C([O-])C[O-].[Pt+2] [Nedaplatin] | 1.18 (inactive)
35 | COc1ccc2cc1Oc1ccc(cc1)C[C@H]1c3c(cc4c(c3Oc3cc5c(cc3OC)CCN(C)[C@@H]5C2)OCO4)CCN1C [Cepharanthine] | 0.912 (inactive)
36 | CCc1ccc(CCOc2ccc(CC3SC(=O)NC3=O)cc2)nc1.Cl (stereo not given) [Pioglitazone hydrochloride] | 1.18 (inactive)
37 | COc1cc2c(Nc3ccc(Br)cc3F)ncnc2cc1OCC1CCN(C)CC1 [Vandetanib] | 1.01 (inactive)
38 | CCN(CC)CCOc1ccc2c(c1)C(=O)c1cc(OCCN(CC)CC)ccc1-2.Cl.Cl [Tilorone dihydrochloride] | 1.15 (inactive)
39 | COc1cccc2c1C(=O)c1c(O)c3c(c(O)c1C2=O)C[C@@](O)(C(C)=O)C[C@@H]3O[C@H]1C[C@H](N)[C@H](O)[C@H](C)O1.Cl [Daunorubicin hydrochloride] | 0.0387 (active)
40 | CS(=O)(=O)O.Cc1ccc(NC(=O)c2ccc(CN3CCN(C)CC3)cc2)cc1Nc1nccc(-c2cccnc2)n1 [Imatinib Mesylate] | 1.1 (inactive)
